About 3,000 (1%) of roughly 290,000 compounds were called active. Many of the other results were omitted from the sample, so actives are more common in it than they were. A number with no mark means an inactive call. No stated cut-off is given here; in the data, active means inhibition mostly above about 36% (no sharp cut-off); inactive means mostly below about 34%.
Assay: inhibition of NOD1-driven NF-kB reporter – cell-based, luminescence, uHTS, primary screen (AID 1578);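 further: HEK-293T reporter cells stimulated with the NOD1 agonist gamma-tri-DAP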
Conditions: NOD1-driven NF-kB luciferase reporter cells, at 4 µM, active compounds read high

| Structure (SMILES) | inhibition |
| --- | --- |
| COc1cccc(-c2nnc3sc(C4CCCCC4)nn23)c1 | 96.4% (active) |
| CC(=O)c1ccc(-n2cc(-c3ccc(C(C)(C)C)cc3)[n+]3c2SCCC3)cc1 | 5.2% |
| Cn1c2ccccc2c(=O)c2ccc(C#CC3(O)CCCCC3)cc21 | 82% (active) |
| C=CCN1C(=O)C(CC(=O)O)SC1=Nc1ccc(N=Nc2ccccc2)cc1 (stereo not given) | -20.5% |
| COc1cccc(NS(=O)(=O)c2cc3c(cc2C)N(C)CCO3)c1 | -2.7% |
| COC(=O)c1ccc2nc(NC(=O)C(C)(C)C)sc2c1 | 35.8% |
| Cc1ccsc1C(=O)NNC(=O)C1CC=CCC1C(=O)O (stereo not given) | -25.2% |
| COc1ccc(CNC(=O)CN(Cc2ccc(F)cc2)C(=O)c2csnn2)cc1 | -24.5% |
| O=C(NCCCn1ccnc1)/C(=C/c1ccccc1)NC(=O)c1ccccc1 | 32.8% |
| CCCCCn1ccc(=N)cc1 | 13.1% |
| COCCCNCCCCOc1cccc(Br)c1 | -2.3% |
| Fc1cnc(N2CCN(c3ccccc3)CC2)nc1N1CCN(c2ccccc2)CC1 | 43.3% |
| COc1ccc2c(c1)sc1nc(-c3ccccc3)cn12 | 34.4% (active) |
| O=c1oc2ccccc2cc1-c1cn2cccnc2n1 | -55.7% |
| COc1ccc(C(=O)N2CCN(c3nc4ccccc4o3)CC2)cc1OC | 19.2% |
| CCOc1cc(C(=O)NN2CCOCC2)cc(OCC)c1OCC | -21.5% |
| CCCN(CCC)c1ncnc2c1cnn2-c1ccc(OC)cc1 | -46.4% |
| CCn1c(=O)c(C(=O)Nc2ccsc2C(=O)OC)c(O)c2ccccc21 | -28.8% |
| COc1ccc(-c2ccc(SC)nn2)cc1 | -8.7% |
| Oc1c(Br)cc(/C=N/NC(=S)NCc2ccco2)cc1Br | 15% |
| N#C/C(=C(/O)c1ccc(F)cc1)c1nc2ccccc2s1 | 61.2% (active) |
| CCN(CC)S(=O)(=O)c1cccc(C(=O)N/N=C/c2ccc(N3CCOCC3)cc2)c1 | -29.1% |
| Cn1nc(-c2ccccc2)c2cc(C(=O)O)sc21 | -19.4% |
| Cc1cc(NC(=O)C(C)SCC(=O)N(C)CC(=O)Nc2ccc(Br)cc2C)no1 (stereo not given) | -22.8% |
| Cc1cc(C)c(C#N)c(SCc2cc3c(cc2Cl)OCO3)n1 | 26.9% |
